# Most compounds without a hit are left out; they make up all but 0.97% or so of the library.
# TLR9-MyD88 block – inhibitors of human TLR9-MyD88 binding | Q9NR96+Q99836 | CHO BLA complementation TLR9-MyD88, CCF4 FRET ratio | inhibition, % at 4.98 µM | hit rate 0.21% among 340,000;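 active = inhibition above the mean over all tested compounds plus 3 SD, cut at about 21% in these data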;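 also: 0% = DMSO only wells and 100% = clavulanate BLA inhibitor control wells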
# Beta2AR agonist – activates human beta-2 adrenergic receptor causing internalization. P07550. Am2.2-beta2AR cells, FAP receptor internalization, flow cytometry. response, % (concentration not given with the values). hit rate 0.43% among 340,000. AID 504454;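 active = response above a set limit, near 3 SD of response in nonfluorescent compounds, cut at about 42% in these data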
# TLR4-MyD88 BLA – blocks binding of human TLR4 to MyD88. O00206+Q99836. HeLa CL3-4 TLR4/MyD88 BLA complementation, FRET ratio. inhibition, % at 8.4 µM. hit rate 0.18% among 200,000; in the data active = inhibition above about 25%;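 also: 0% = vehicle and 100% = reference inhibitor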
# NOD2-RIPK2 inh – NOD2-RIPK2 protein interaction inhibition; O43353; CHO BLA complementation NOD2-RIPK2, CCF4 ratio; inhibition, % at 4.98 µM; hit rate 0.38% among 360,000; in the data active = inhibition above about 21%;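 also: 0% = vehicle only and 100% = reference blocker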
# Bfl-1 A1 inh – inhibitors of the anti-apoptotic protein A1, read as caspase activation. caspase activation, % (test concentration not listed). hit rate 0.066% among 330,000. MEF A1-2A-BIM cells, Caspase-Glo 3/7 luminescence, 3 h; percent of clofoctol response, vehicle zero;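 active = over half of replicate activation scores above 10%, or exactly half above 10 with the replicate mean above 10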
# NTR1 agonist – agonists of human neurotensin receptor NTR1. NTR1-U2OS beta-arrestin-GFP spot imaging, agonist mode. activation, % at 20 µM. hit rate 0.17% among 330,000. AID 493036;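 active = activation at or above 40% of the spot to cytoplasm intensity ratio, with at least 20 cells analyzed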;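 also: 0% = DMSO without peptide and 100% = 100 nM NTR1 peptide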
# Active calls of the source: *; x = no result shown.
SMILES,TLR9-MyD88 block,Beta2AR agonist,TLR4-MyD88 BLA,NOD2-RIPK2 inh,Bfl-1 A1 inh,NTR1 agonist
O=C(Nc1ccc2oc(=O)ccc2c1)c1ccc(-c2cccc(Cl)c2)o1,-7,45*,x,5,0,8
O=C1COc2ccc(C(=O)c3ccccc3C(=O)O)cc2N1,7,1,-8,-5,0,0
CS(=O)c1nc(-c2ccc(Br)cc2)cc(-c2ccccc2)c1C#N (stereo not given),11,99*,23,21,0,66*
O=C(Nc1ccc(Cl)cc1Cl)c1cccc(N2C(=O)C=CC2=O)c1,3,71*,x,6,14*,4
Cc1cc(C)cc(N=Cc2c(O)c3ccccc3oc2=O)c1,-2,-3,1,-8,10*,3
O=C(Nc1ccc(N2CCCC2)cc1)c1cccc(-c2cc3ccccc3oc2=O)c1,10,57*,4,-5,0,3
CCC1=C(CC2NCCc3ccccc32)CC2c3cc(OC)c(OC)cc3CCN2C1 (stereo not given),2,3,x,16,x,x
COc1ccc(S(=O)(=O)N2CCCCCC2)cc1Br,-10,-1,2,-10,x,x
Cc1ccc(-c2nn(-c3ccccc3)cc2C2CC(c3cccs3)=NN2C(=O)CCCC(=O)O)cc1 (stereo not given),-5,69*,3,-1,1,4
O=C(NCc1cccnc1)/C(=C/c1ccc(-c2cccc(Cl)c2)o1)S(=O)(=O)c1ccccc1,4,29,16,-26,1,42*
O=Cc1cc2ccccc2nc1SCc1ccc(Cl)cc1,16,46*,-8,7,2,32
CCOC(=O)c1cc([N+](=O)[O-])c([N+](=O)[O-])cc1NC(C)=O,20,74*,4,13,0,x
Cc1ccc(Sc2ncnc3onc(C)c23)c(C)c1,-6,0,-6,-9,x,x
Cc1ccc(S(=O)(=O)N2CCCC2)cc1[N+](=O)[O-],-2,1,-4,-7,0,6
Cc1cc(/C=C(\C#N)C(=O)NCCc2c[nH]c3ccccc23)c(C)n1C,1,1,-2,7,0,3
COc1ccccc1C(=O)NC(=Nc1nc2ccccc2o1)NC(=O)c1ccccc1OC,-13,-5,5,-15,0,40*
CCCCC(=O)O[C@H]1CC[C@H]2[C@@H]3CCc4cc(O)ccc4[C@H]3CC[C@]12C,-3,43*,-8,5,0,30
CCn1cc(Cl)c(C(=O)Nc2cc(C(=O)OC)cc(C(=O)OC)c2)n1,2,-3,10,3,0,1
COc1ccccc1NC(=O)CSc1nncn1-c1ccccc1,-7,-7,x,-3,1,0
N#CCn1nnc(-c2ccc3c(c2)OCO3)n1,-11,4,-1,-2,6.7*,0
COc1ccc(C)cc1S(=O)(=O)N(C)CC(=O)NC1CCCCCC1,3,-4,-1,-1,-1,0
Cc1cc(C)cc(NS(=O)(=O)c2c(C(=O)N3CCCCCC3)c(C)n(C)c2C)c1,1,-2,x,0,0,0
O=c1cc(N=Nc2ccc(Cl)cc2)[nH]c(=O)[nH]1,-19,51*,x,-5,-1,x
COC(=O)c1ccc2c(c1)N(Cc1cc(C)ccc1C)C(=O)c1ccccc1S2=O (stereo not given),x,x,-1,x,x,x
CN1C2CCC1/C(=C\c1ccc(F)cc1)C(=O)/C2=C/c1ccc(F)cc1,9,1,1,1,0,3
SMILES,TLR9-MyD88 block,Beta2AR agonist,TLR4-MyD88 BLA,NOD2-RIPK2 inh,Bfl-1 A1 inh,NTR1 agonist
Cc1c(CCCl)c(Cl)n2c(nc3ccccc32)c1C#N,1,57*,x,9,x,x
Cc1ccc(S(=O)(=O)N(CC(=O)NCc2ccccc2)C(=O)N2CCN(C)CC2)cc1,-1,4,x,-4,x,0
Cc1cccc(C(=O)Oc2ccc(/C=N/NC(=O)c3ccccc3O)cc2)c1,-9,12,1,-10,-2,22
COCCOC(=O)/C(=C/c1ccc(OC(=O)c2ccccc2)cc1)C(C)=O,-3,43*,-8,-5,0,-1
CN(c1ccc(OCC(=O)NC2CCC(O)CC2)cc1)S(=O)(=O)c1ccc(Cl)cc1 (stereo not given),1,0,x,-4,15*,0
N#Cc1c(N)nc(SCC(=O)C23CC4CC(CC(C4)C2)C3)c(C#N)c1-c1ccc(Cl)cc1,-1,-3,5,-9,1,1

# Source: PubChem (several laboratories)
